Holding throughout (assay): NCI-60 one-dose screen, 48 h (100 = growth as untreated, 0 = no growth, -100 = all killed)
What all share (conditions): 10 µM unless noted

The test system of assay [1] is HCT-15 colon.
Assay [2] deals with HT29 colon.
Assay [3] relates to SNB-75 CNS.
For assay [4], the system named is SNB-19 CNS.
The subject of assay [5] is U251 CNS.
Assay [6] concerns PC-3 prostate.
In assay [7] the test system is SK-MEL-5 melanoma.
The subject of assay [8] is UACC-62 melanoma.
The test system of assay [9] is LOX IMVI melanoma.
Assay [10] concerns SK-MEL-28 melanoma.

This is part of a sample that, as a whole, favours compounds with a hit. Of some 83,000 tested, about 20% had one in any assay.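 Treatment: one concentration, 48 hours, 96-well format. Scoring: percent growth, with anything below 10 considered active.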 Values without a mark were called inactive. Active and inactive are the calls of the source.

As for `Nc1n[nH]c2cccc(C#Cc3cccc(C(=O)Nc4ccc(Cl)c(C(F)(F)F)c4)c3)c12`, the growth in assay [1] is 56.4%; in [2], 26%; in [3] it was 65.7%; in assay [4] it was 89.1%; in assay [5], 69%; in assay [6], 59.6%. Besides, the growth in assay [7] is 46.7%; in assay [8], 22.2%; in assay [9], 18.1%; in assay [10], 24.7%.

Take `Oc1cccc2c1NCCC2`: the growth in assay [1] was 21.4%; in assay [2], 79.5%; in assay [3], 0.864% (active); in assay [4] it was 14.9%; in assay [5], 14.7%; in assay [6] it was 9.22% (active). In addition, the growth is -51.2% (active) in assay [7], 5.24% (active) in assay [8], 16.4% in assay [9] and 49.5% in assay [10].

Regarding `CC(Cc1cccc2ccccc12)C(N)=O` (stereo unspecified), the growth in assay [1] is 101%; in [2], 101%; in assay [3], 98.6%; in [4] it was 104%; in assay [5], 105%; in assay [6] it was 93.8%. Also, the growth in assay [7] is 101%; in assay [8], 98.8%; in [9] it was 101%; in assay [10], 108%.

As for `O=C1N/C(=N/N=C(c2ccccc2)c2ccccc2)S/C1=C\c1ccc(Br)cc1`, the growth in assay [1] is 97.8%; in assay [2], 81.8%; in assay [3] it was 101%; in assay [4], 100%; in assay [5], 91.3%; in assay [6], 89.8%. Besides, the growth is 97.2% in assay [7], 79.8% in [8], 98.5% in [9] and 112% in [10].

Regarding `CCOC(=O)c1c(N)sc2cc(O)ccc12`, the growth in assay [1] is 97.1%; in [2], 104%; in assay [3] it was 86.7%; in [4] it was 106%; in assay [5], 98.9%; in assay [6], 103%. The growth was 104% in assay [7], 92.3% in assay [8], 96.5% in assay [9] and 92.7% in [10].

In the case of `O=C(/C=C/c1ccc(Cl)cc1)c1ccc(Nc2ccnc3cc(Cl)ccc23)cc1`, the growth in assay [1] is 56.1%; in assay [2], 30.6%; in assay [3] it was 92.5%; in assay [4], 99.7%; in [5] it was 52.7%; in assay [6], 70.9%. Further, the growth in assay [7] is 53.3%; in [8], 92.8%; in [9] it was 83.3%; in assay [10], 104%.

As to `CCCCCCC/C=N/NC(=O)c1ccc(-n2cc(-c3ccccc3)nn2)cc1`, the growth in [1] was 73.6%; in assay [2], 101%; in assay [3], 86.3%; in [4] it was 100%; in assay [5] it was 98.3%; in assay [6], 74.8%. For the same compound, the growth in [7] was 94.9%; in assay [8], 61.9%; in assay [9], 59.5%; in [10], 98.3%.

As to `Cc1c2ccncc2c(C)c2c1c1ccccc1n2CCCCCC(=O)O`, the growth in assay [1] is 87.1%; in [2] it was 101%; in [3] it was 82.8%; in [4], 86.1%; in [5], 85.8%; in assay [6], 86.2%. Further, the growth in [7] was 89.8%; in assay [8] it was 85.2%; in [9] it was 74.4%; in assay [10], 113%.

As to `Cc1ccc(C(F)(F)F)cc1N1CCN(C(=O)[C@H]2C[C@H]2c2ccc(C(F)(F)F)nc2)CC1`, the growth is 93.2% in [1]; 79.8% in assay [2]; 92.2% in assay [3]; 90.5% in assay [4]; 94.2% in assay [5]; 77.7% in assay [6]. For the same compound, the growth was 81.6% in assay [7], 74.8% in assay [8], 96.2% in [9] and 100% in [10].

Take `CCN(CC)CCN1C(=O)c2c(c(C)c3c(oc4cc(OC)ccc43)c2C)C1=O`: the growth in assay [1] was 101%; in assay [2], 96.8%; in assay [3], 77.2%; in assay [4], 87.6%; in assay [5] it was 55.5%; in assay [6], 92%. The growth was 95.8% in [7], 102% in assay [8], 83.1% in assay [9] and 76.1% in assay [10].

Consider `Cc1ccc2c(n1)C[C@H](C(C)(C)O)CC[C@H]2C`, for which the growth in assay [1] is 99.4%; in assay [2], 107%; in [3] it was 91.8%; in [4], 91.8%; in assay [5], 94.4%; in [6], 104%. For the same compound, the growth in assay [7] is 98.9%; in assay [8] it was 94.4%; in assay [9], 101%; in assay [10] it was 106%.

On to `C#CCOc1cc(/C=N/Nc2nc(-c3ccc(OC)cc3)cs2)ccc1O`, for which the growth in [1] is 83.1%; in assay [3], 95.5%; in assay [4] it was 91.9%; in assay [5], 83.8%; in [6], 82.2%; in assay [7], 63.7%. In addition, the growth in assay [8] was 70.8%; in assay [9] it was 90.9%; in [10], 97.8%.

`Cn1cc(-c2csc(-c3cn(C)c4ccc(F)cc34)n2)c2cnccc21`: the growth in assay [1] is -46.4% (active); in [3] it was -73% (active); in [4], 3.63% (active); in assay [5], -89.5% (active); in assay [6], 10.5%; in assay [7], -94.1% (active). Also, the growth in [8] is -69.4% (active); in assay [9], -90% (active).

For `COc1cc(/C=N/NC(=O)c2ccc3nc(-c4ccc(Cl)cc4)[nH]c3c2)cc(OC)c1OC`, the growth in assay [1] is 96%; in [3], 86.6%; in [4] it was 71%; in assay [5], 53.2%; in [6], 59.9%; in assay [7] it was 41.9%. Moreover, the growth is 28.7% in assay [8], 50.6% in assay [9] and 46.5% in [10].
